# Measurements published in the supplement of paper PMC8728848.
# The full list was thinned out, with the strongest signals kept by preference.
# Legend:
# Experiment in all cases: glycan array binding signal (z-score within array); higher = stronger binding
# Conditions in all cases: glycan notation: IUPAC condensed, linker removed
# [1] = target: Fuc(a1-2)Gal(b1-4)GlcNAc(b1-3)Gal(b1-4)GlcNAc(b1-3)Gal(b1-4)GlcNAc
# Summary of the method: (§1)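 Glycan array data came from 3228 arrays in the Consortium for Functional Glycomics database, and only arrays with an available protein sequence were kept. Glycan names were put into IUPAC-condensed notation, and columns mapping to the same glycan were averaged. The binding signal is a within-array Z-score, averaged across arrays of one protein sequence run at different concentrations or buffers and across linkers. A negative Z-score can be read as non-binding.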
# [2] = target: Fuc(a1-2)Gal(b1-4)[Fuc(a1-3)]GlcNAc(b1-2)Man(a1-6)[Fuc(a1-2)Gal(b1-4)[Fuc(a1-3)]GlcNAc(b1-2)Man(a1-3)]Man(b1-4)GlcNAc(b1-4)[Fuc(a1-6)]GlcNAc
# Summary of the method: as §1
# [3] = target: Fuc(a1-2)Gal6S(b1-3)GlcNAc6S
# Summary of the method: as §1
# [4] = target: Fuc(a1-2)Gal6S(b1-4)Glc6S
# Summary of the method: as §1
# [5] = target: Fuc(a1-2)[Gal(a1-3)]Gal(b1-4)[Fuc(a1-3)]Glc
# Summary of the method: as §1
# [6] = target: Fuc(a1-3)[Gal(b1-4)]GlcNAc(b1-2)Man(a1-3)[Fuc(a1-3)[Gal(b1-4)]GlcNAc(b1-2)Man(a1-6)]Man(b1-4)GlcNAc(b1-4)[Fuc(a1-6)]GlcNAc
# Summary of the method: as §1
# [7] = target: Fuc(a1-3)[GalNAc(b1-4)]GlcNAc
# Summary of the method: as §1
# [8] = target: Gal(a1-3)Gal(b1-3)GlcNAc(b1-2)Man(a1-3)[Gal(a1-3)Gal(b1-3)GlcNAc(b1-2)Man(a1-6)]Man(b1-4)GlcNAc(b1-4)GlcNAc
# Summary of the method: as §1
# [9] = target: Gal(a1-3)Gal(b1-3)GlcNAc(b1-3)GalNAc
# Summary of the method: as §1
# [10] = target: Gal(a1-3)Gal(b1-4)GlcNAc(b1-3)GalNAc
# Summary of the method: as §1
# [11] = target: Gal(a1-4)Gal(b1-3)GlcNAc(b1-2)Man(a1-3)[Gal(a1-4)Gal(b1-3)GlcNAc(b1-2)Man(a1-6)]Man(b1-4)GlcNAc(b1-4)GlcNAc
# Summary of the method: as §1
# [12] = target: Gal(a1-4)Gal(b1-4)GlcNAc(b1-2)Man(a1-3)[Gal(a1-4)Gal(b1-4)GlcNAc(b1-2)Man(a1-6)]Man(b1-4)GlcNAc(b1-4)GlcNAc
# Summary of the method: as §1
# [13] = target: Gal(b1-3)GlcNAc(b1-3)Gal(b1-4)GlcNAc
# Summary of the method: as §1
# [14] = target: Gal(b1-3)GlcNAc(b1-3)Gal(b1-4)GlcNAc(b1-6)[Gal(b1-3)GlcNAc(b1-3)]Gal(b1-4)Glc
# Summary of the method: as §1
# [15] = target: Gal(b1-3)GlcNAc(b1-3)GalNAc
# Summary of the method: as §1
# [16] = target: Gal(b1-3)GlcNAc(b1-6)Gal(b1-4)GlcNAc
# Summary of the method: as §1
# [17] = target: Gal(b1-4)GlcNAc(a1-6)Gal(b1-4)GlcNAc
# Summary of the method: as §1
# [18] = target: Gal(b1-4)GlcNAc(b1-2)Man(a1-3)[Gal(b1-4)GlcNAc(b1-2)Man(a1-6)]Man(b1-4)GlcNAc(b1-4)[Fuc(a1-6)]GlcNAc
# Summary of the method: as §1
# [19] = target: Gal(b1-4)GlcNAc(b1-2)Man(a1-6)Man(b1-4)GlcNAc(b1-4)GlcNAc
# Summary of the method: as §1
# [20] = target: Gal(b1-4)GlcNAc(b1-3)Gal(b1-4)Glc
# Summary of the method: as §1
# [21] = target: Gal(b1-4)GlcNAc(b1-6)Gal(b1-4)GlcNAc
# Summary of the method: as §1
# [22] = target: GalNAc(b1-3)Gal(a1-4)Gal(b1-4)GlcNAc(b1-3)Gal(b1-4)Glc
# Summary of the method: as §1
# [23] = target: GalNAc(b1-3)Gal(a1-6)Gal(b1-4)Glc
# Summary of the method: as §1
# GlcA(b1-3)GlcNAc = target: GlcA(b1-3)GlcNAc
# Summary of the method: as §1
# GlcA(b1-6)Gal = target: GlcA(b1-6)Gal
# Summary of the method: as §1
# [24] = target: GlcNAc(a1-4)Gal(b1-4)GlcNAc(b1-3)Gal(b1-4)GlcNAc(b1-3)Gal(b1-4)GlcNAc
# Summary of the method: as §1
# [25] = target: GlcNAc(a1-4)Gal(b1-4)GlcNAc(b1-3)Gal(b1-4)[Fuc(a1-3)]GlcNAc(b1-3)Gal(b1-4)[Fuc(a1-3)]GlcNAc
# Summary of the method: as §1
# [26] = target: GlcNAc(b1-2)Man(a1-3)[GlcNAc(b1-2)Man(a1-6)]Man(b1-4)GlcNAc(b1-4)GlcNAc
# Summary of the method: as §1
# [27] = target: GlcNAc(b1-2)[GlcNAc(b1-4)]Man(a1-3)[GlcNAc(b1-2)Man(a1-6)]Man(b1-4)GlcNAc(b1-4)GlcNAc
# Summary of the method: as §1
# [28] = target: GlcNAc(b1-3)Gal(b1-4)GlcNAc
# Summary of the method: as §1
# GlcNAc(b1-3)Man = target: GlcNAc(b1-3)Man
# Summary of the method: as §1
# Man(a1-2)Man(a1-3)Man = target: Man(a1-2)Man(a1-3)Man
# Summary of the method: as §1
# [29] = target: Man(a1-3)[Man(a1-6)]Man(a1-6)[Man(a1-2)Man(a1-3)]Man(b1-4)GlcNAc(b1-4)GlcNAc
# Summary of the method: as §1
# [30] = target: Man(a1-3)[Man(a1-6)]Man(a1-6)[Man(a1-3)]Man
# Summary of the method: as §1
# [31] = target: Man(a1-3)[Man(a1-6)]Man(b1-4)GlcNAc(b1-4)GlcNAc
# Summary of the method: as §1
# [32] = target: Man(a1-3)[Man(a1-6)]Man(b1-4)GlcNAc(b1-4)[Fuc(a1-6)]GlcNAc
# Summary of the method: as §1
# [33] = target: Neu5Ac(a2-3)Gal(b1-4)GlcNAc(b1-2)[Neu5Ac(a2-3)Gal(b1-4)GlcNAc(b1-6)]Man(a1-6)[Neu5Ac(a2-3)Gal(b1-4)GlcNAc(b1-2)Man(a1-3)]Man(b1-4)GlcNAc(b1-4)GlcNAc
# Summary of the method: as §1
# [34] = target: Neu5Ac(a2-3)Gal(b1-4)GlcNAc(b1-3)Gal
# Summary of the method: as §1
# [35] = target: Neu5Ac(a2-3)Gal(b1-4)GlcNAc6S
# Summary of the method: as §1
# [36] = target: Neu5Ac(a2-6)Gal(b1-4)GlcNAc(b1-2)Man(a1-6)[GlcNAc(b1-2)Man(a1-3)]Man(b1-4)GlcNAc(b1-4)GlcNAc
# Summary of the method: as §1
# [37] = target: Neu5Ac9Ac(a2-3)Gal(b1-3)GlcNAc
# Summary of the method: as §1
# [38] = target: Neu5Gc(a2-3)Gal(b1-4)GlcNAc
# Summary of the method: as §1
# [39] = target: Fuc(a1-2)[GalNAc(a1-3)]Gal
# Summary of the method: as §1
# [40] = target: Gal(a1-3)[Gal(a1-4)]Gal(b1-4)GlcNAc
# Summary of the method: as §1
# [41] = target: Gal(b1-4)GalNAc(a1-3)[Fuc(a1-2)]Gal(b1-4)GlcNAc
# Summary of the method: as §1
# Gal3S(b1-3)GalNAc = target: Gal3S(b1-3)GalNAc
# Summary of the method: as §1
# Gal3S(b1-4)GlcNAc = target: Gal3S(b1-4)GlcNAc
# Summary of the method: as §1
# Gal4S(b1-4)GlcNAc = target: Gal4S(b1-4)GlcNAc
# Summary of the method: as §1
# [42] = target: GlcNAc(b1-4)GlcNAc(b1-4)GlcNAc
# Summary of the method: as §1
# [43] = target: Man(a1-2)Man(a1-6)[Man(a1-3)]Man(a1-6)[Man(a1-2)Man(a1-2)Man(a1-3)]Man(b1-4)GlcNAc(b1-4)GlcNAc
# Summary of the method: as §1
# [44] = target: Neu5Ac(a2-8)Neu5Ac(a2-3)[GalNAc(b1-4)]Gal(b1-4)Glc
# Summary of the method: as §1
# [45] = target: Neu5Ac(a2-8)Neu5Ac(a2-8)Neu5Ac(a2-3)Gal(b1-4)Glc
# Summary of the method: as §1
# Neu5Gc(a2-3)Gal(b1-4)Glc = target: Neu5Gc(a2-3)Gal(b1-4)Glc
# Summary of the method: as §1
binder,measurement,setting,value
"RVL (Remusatia vivipara), B5LYJ9 (protein) MAKLLLFLLPAILGLLVPRSAVALGTNYLLSGQTLDTEGHLKNGDFDLVMQDDCNLVLYNGNWQSNTANNGRDCKLTLTDYGELVIKNGDGSTVWKSGAQSVKGNYAAVVHPDGRLVVLGPSVFKIDPWVRGLNSLRFRNIPFTNNLLFSGQVLYGDGRLTAKNHQLVMQGDCNLVLYGGKYGWQSNTHGNGEHCFLRLNHKGELIIKDDDFKTIWSSRSSSKQGEYVLILQDDGFGVIYGPAIFETSSKRSIAAS",glycan array binding signal (z-score),[1],-0.272
same,glycan array binding signal (z-score),[2],9.79
same,glycan array binding signal (z-score),[3],0.483
same,glycan array binding signal (z-score),[4],-0.151
same,glycan array binding signal (z-score),[5],-0.32
same,glycan array binding signal (z-score),[6],0.076
same,glycan array binding signal (z-score),[7],-0.292
same,glycan array binding signal (z-score),[8],0.313
same,glycan array binding signal (z-score),[9],-0.166
same,glycan array binding signal (z-score),[10],-0.178
same,glycan array binding signal (z-score),[11],1.75
same,glycan array binding signal (z-score),[12],1.93
same,glycan array binding signal (z-score),[13],-0.252
same,glycan array binding signal (z-score),[14],-0.574
same,glycan array binding signal (z-score),[15],-0.055
same,glycan array binding signal (z-score),[16],0.004
same,glycan array binding signal (z-score),[17],-0.142
same,glycan array binding signal (z-score),[18],7.05
same,glycan array binding signal (z-score),[19],-0.136
same,glycan array binding signal (z-score),[20],-0.252
same,glycan array binding signal (z-score),[21],-0.216
same,glycan array binding signal (z-score),[22],-0.066
same,glycan array binding signal (z-score),[23],-0.17
same,glycan array binding signal (z-score),GlcA(b1-3)GlcNAc,-0.098
same,glycan array binding signal (z-score),GlcA(b1-6)Gal,-0.23
same,glycan array binding signal (z-score),[24],0.124
same,glycan array binding signal (z-score),[25],0.3
same,glycan array binding signal (z-score),[26],0.913
same,glycan array binding signal (z-score),[27],2.4
same,glycan array binding signal (z-score),[28],-0.145
same,glycan array binding signal (z-score),GlcNAc(b1-3)Man,-0.227
same,glycan array binding signal (z-score),Man(a1-2)Man(a1-3)Man,-0.197
same,glycan array binding signal (z-score),[29],3.91
same,glycan array binding signal (z-score),[30],0.224
same,glycan array binding signal (z-score),[31],3.8
same,glycan array binding signal (z-score),[32],6.15
same,glycan array binding signal (z-score),[33],3.54
same,glycan array binding signal (z-score),[34],-0.103
same,glycan array binding signal (z-score),[35],-0.033
same,glycan array binding signal (z-score),[36],-0.207
same,glycan array binding signal (z-score),[37],-0.284
same,glycan array binding signal (z-score),[38],-0.111
"RegIIIgamma (Mus musculus), O09049 (protein) MLPRITITIMSWMLLSCLMLLSQVQGEVAKKDAPSSRSSCPKGSRAYGSYCYALFSVSKNWYDADMACQKRPSGHLVSVLSGAEASFLSSMIKSSGNSGQYVWIGLHDPTLGYEPNRGGWEWSNADVMNYINWETNPSSSSGNHCGTLSRASGFLKWRENYCNLELPYVCKFKA",glycan array binding signal (z-score),[1],0.632
same,glycan array binding signal (z-score),[39],-0.258
same,glycan array binding signal (z-score),[40],0.491
same,glycan array binding signal (z-score),[41],-0.228
same,glycan array binding signal (z-score),Gal3S(b1-3)GalNAc,-0.134
same,glycan array binding signal (z-score),Gal3S(b1-4)GlcNAc,-0.128
same,glycan array binding signal (z-score),Gal4S(b1-4)GlcNAc,1.17
same,glycan array binding signal (z-score),[42],-0.185
same,glycan array binding signal (z-score),[43],-0.06
same,glycan array binding signal (z-score),[44],-0.133
same,glycan array binding signal (z-score),[45],-0.163
same,glycan array binding signal (z-score),Neu5Gc(a2-3)Gal(b1-4)Glc,-0.148
